Laboratory results taken from PubChem BioAssay (NCI).
Compounds without any hit were thinned out: in the full panel of roughly 83,000, 20% have a hit.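 The endpoint reported here, percent growth, reads 100 for growth as untreated, 0 for no net growth and -100 for all cells dead.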 A number with no mark means an inactive call. Activity calls are given as the source filed them.

These compounds were tested on NCI-H522 lung (assay: NCI-60 one-dose screen, 48 h (100 = growth as untreated, 0 = no growth, -100 = all killed)). Settings: 10 µM unless noted.
Method: Growth inhibition of the NCI-H522 human Non-Small Cell Lung tumor cell line is measured as a screen for anti-cancer activity. Cells are grown in 96 well plates and exposed to the test compound for 48 hours. Compounds are tested at a single concentration, which is 10^-5 M for most compounds. The reported endpoint is percent growth (GI% or GIPRCNT), where numbers from 0 - 100% represent growth inhibition, and numbers from -100% - 0 represent cell death. For example, a value of 40 represents 60% growth inhibition. A value of 0 means no net growth occurred over the course of the experiment. A value of -40 indicates 40% of cells at the beginning of the experiment died by the end of the experiment. A value of -100 means all cells are dead at the end of the experiment.
NCI-60 Human Tumor Cell Lines Screen was performed using the standard one-dose NCI protocol, which is described in more detail at https://dtp.cancer.gov/discovery_development/nci-60/default.htm.
Compounds with GIPRCNT values below 10 were considered active. Activity score was based on GIPRCNT using the following formula: […]
Score is 0 for GIPRCNT values of 100 or above, 50 for GIPRCNT values of 0, and 100 for GIPRCNT values of -100.

SMILES	growth
NC(=Nc1ccccc1)N[N+](=O)[O-]	115%
COc1cc([N+](=O)[O-])c2nc(C)ccc2c1[N+](=O)[O-]	87.2%
Cc1cc(N(CCCl)CCCl)ccc1C=Nc1ccccc1-c1ccccc1	99.5%
COC(=O)[C@H](Cc1c[nH]c2ccccc12)NC(=O)[C@@H](OC)[C@@H]1Cc2cc3cc(OC4CC(OC5CC(O)C(O)C(C)O5)C(O)C(C)O4)c(C)c(O)c3c(O)c2C(=O)[C@H]1OC1CC(OC2CC(OC3CC(C)(O)C(O)C(C)O3)C(O)C(C)O2)C(O)C(C)O1 (stereo not given in full)	-28.2% (active)
O=C(CCCC1CCCCC1)OCC(Cl)(Cl)Cl	96.2%
CC1=C2[C@@H](CC1)[C@]1(C)O[C@@](C(C)C)(C[C@H]1O)[C@H]2OC(=O)C1CC1c1ccccc1 (stereo not given in full)	72.7%
COc1cccc(C=NC(Cc2cnc[nH]2)C(=O)O)c1O (stereo not given)	59.3%
COc1ccc(N(CC(=O)NCCC[Te]c2ccccc2)C(=O)CNC(=O)OC(C)(C)C)cc1	-0.481% (active)
Cc1cc(C)cc(Nc2nc3c(s2)CC[C@@]2(C)C3=CC[C@@H]3[C@@H]2CC[C@]2(C)C(=O)CC[C@@H]32)c1	66.1%
CNCc1cccnc1	84.2%
Cc1c(C)c([N+](=O)[O-])c(C)c(C)c1[N+](=O)[O-]	80.3%
Cc1c(O)c(CN(CCCl)CCCl)cc(CN(CCCl)CCCl)c1O	79.4%
CC1(C)CN1P(=O)(N1CC1(C)C)N1CC1(C)C (stereo not given)	104%
C=CCc1cc2c(cc1OCC)OCO2	74.5%
C1CCC([PH+](C2CCCCC2)C2CCCCC2[PH+](C2CCCCC2)C2CCCCC2)CC1.O=C(C1[CH-]CCCC1)C1CCCC[N-]1.[Au] (stereo not given)	-22.4% (active)
Nc1ccc2c(c1)oc1ccccc12	95.9%
O=C1C2CC=CCC2C(=O)N1SC(Cl)(Cl)Cl (stereo not given)	-57.1% (active)
Fc1ccc2c(c1)c(-c1nc(-c3c[nH]c4ncccc34)cs1)cn2CCCCN1CCCCC1	-87.2% (active)
C=CCn1cc(C=C2C(=O)N(C)C(=O)N(C)C2=O)c2ccccc21	105%
COC(=O)[C@H](Cc1ccccc1)NNC(=O)c1csc([C@@H](C[C@H](C(C)C)N(C)C(=O)[C@@H](NC(=O)[C@H]2CCCCN2C)C2CC2)OC(C)=O)n1	-19.2% (active)

SMILES	growth
COc1ccc(N(CC(=O)NCCC[Te]c2ccccc2)C(=O)CCSC2=C(C)C(=O)c3ccccc3C2=O)cc1	-41.2% (active)
COc1ccc(Nc2ccnc3cc(Cl)ccc23)cc1CN(CCCl)CCCl	-47.6% (active)
Clc1ccc(N2COOC3(OOC2)C2CC4CC(C2)CC3C4)cc1	-53.2% (active)
C[CH2][Sn]([Cl])([Cl])[CH2]C.Oc1ccccc1C=NCCN=Cc1ccccc1O	9.48% (active)
CS(=O)(=O)CCN1CC2CCCC(C2)C1	97.9%
O=P(N1CC1)(N1CC1)N1CCc2ccccc21	109%
O=[N+]([O-])c1cnc[nH]1	106%
CC1[C@H](C)OC(=O)CC(O)CC(O)CC(O)CCC(O)C(O)C[C@]2(O)CC(O)C(C(=O)O)C(CC(OC3O[C@H](C)[C@@H](O)[C@H](N)[C@@H]3O)/C=C/C=C/C=C/C=C/CC/C=C/C=C/[C@H](C)[C@H]1O)O2 (stereo not given in full)	114%
CCC1(C(C)C)C(=O)NC(=S)NC1=O	105%
C=CC1=C[C@@H]2[C@@H]3O[C@]4(CC[C@H](O4)[C@@H](C)C[C@@H](O)C3=O)C[C@H](O)C3=NCC[C@@]32CC1	-33.5% (active)
CCC(C)(C)[C@H](NC(=O)[C@H]1CCCCN1C)C(=O)N(C)[C@H](C[C@@H](OC(C)=O)c1nc(C(=O)N[C@@H](Cc2ccccc2)C[C@H](C)C(=O)O)cs1)C(C)C	-32.1% (active)
Cc1c2cc(Cl)c3ccccc3c2c[n+]2ccccc12	17.1%
Clc1ccc(COC(Cn2ccnc2)c2ccc(Cl)cc2Cl)cc1 (stereo not given)	36.4%
Cn1cc(C2=C(c3cn(C4CCN(Cc5ccccn5)CC4)c4ccccc34)C(=O)NC2=O)c2ccccc21	48.8%
Clc1cccc(NCOOC2(OOCNc3cccc(Cl)c3)CCCCC2)c1	14.7%
C[C@@]1(CCCCCCCCCc2ccc(O)cc2)C[C@]2(C)OC(=O)C[C@@H]2OO1	90%
O=C(NCCN1CC1)C(=O)NCCN1CC1	62.7%
CC[C@H](C)[C@@H]1OC(=O)C(C)(C)[C@H](O)[C@H](Cc2ccccc2)OC(=O)[C@H](C(C)C)OC(=O)[C@@H](NC(=O)c2cccc(NC=O)c2O)[C@@H](C)OC1=O	38.9%
c1cnc2[nH]cc(-c3csc(-c4cn(CCCCN5CCCCC5)c5ccccc45)n3)c2c1	98.5%
CCn1c2ccccc2c2cc(C(=O)c3ccc(C)c4ccccc34)ccc21	0.105% (active)
